Assay results as given in PubChem BioAssay.
For some of these results: Measured potencies and affinities stand elsewhere. Activity calls are given as the source filed them.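 How the source made its calls, unless noted: active means fluorescence ratio normalized to control raised more than 50% in primary screen plus both repeat runs; inactive means the rest.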

Legend:
[1] = test system: TRPC4 beta (transient receptor potential cation channel C4), mouse; test: activators of mouse TRPC4 channel, confirmation, cell-based, Fluo4 calcium, HEK293 TRPC4beta/mu-opioid, duplicates, 10 µM (AID 2426); conditions: Fluo4 calcium fluorescence, at 10 µM; stronger effect = higher value
[2] = test system: transient receptor potential cation channel C4 beta (TRPC4), mouse; test: activators of mouse TRPC4 channel, confirmation, cell-based, second round, Fluo4, HEK293 TRPC4beta/mu-opioid, 1 µM (AID 2461;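 active means primary screen active and over 50% activation in each of two duplicate runs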); conditions: Fluo4 calcium fluorescence, at 1 µM; stronger effect = higher value
[3] = test system: TRPC4 (transient receptor potential cation channel C4 beta), mouse; test: positive allosteric modulators of mouse TRPC4, confirmation, cell-based, second round, Fluo-4, HEK293 TRPC4beta/mu-opioid, 1 µM (AID 2554;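 active means primary screen hit whose fluorescence ratio, in both repeats, exceeds the weak agonist control mean by 3 SD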); conditions: DAMGO EC20, Fluo-4 calcium flux, at 1 µM; stronger effect = higher value
[4] = test system: TRPC4 beta (transient receptor potential cation channel C4), mouse; test: positive allosteric modulators of mouse TRPC4, confirmation, cell-based, Fluo-4, HEK293 TRPC4beta/mu-opioid (AID 2555;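 active means primary screen hit whose calcium fluorescence ratio, in both repeats, exceeds the weak agonist control mean by 3 SD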); conditions: DAMGO EC20, Fluo-4 calcium flux, at 10 µM; stronger effect = higher value
[5] = target: Short transient receptor potential channel 4 (Mus musculus) (UniProt Q9QUQ5); test: inhibitors of mouse TRPC4 channel, confirmation, cell-based, Fluo4, HEK293 TRPC4beta/mu-opioid (AID 2636;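 active means calcium signal cut by more than 3 SD below the full-agonist control yet still positive, in both repeats and the earlier primary screen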); conditions: DAMGO, Fluo4 calcium flux, at 10 µM; stronger effect = higher value
[6] = target: Short transient receptor potential channel 4 (Mus musculus) (UniProt Q9QUQ5); test: inhibitors of mouse TRPC4 channel, confirmation, cell-based, second round, Fluo4, HEK293 TRPC4beta/mu-opioid, 1 µM (AID 2637;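 active means calcium signal ratio cut to more than 3 SD under the fully stimulated control mean yet still positive, in both repeats and the primary screen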;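 on inhibition: percent of integrated ratio relative to wells lacking test compound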); conditions: Fluo4 calcium flux, DAMGO, at 1 µM; stronger effect = higher value
[7] = target: Short transient receptor potential channel 4 (Mus musculus) (UniProt Q9QUQ5); test: mouse TRPC4 channel activators, dose response, cell-based, HEK293 TRPC4/mu-opioid, Fluo-4 calcium (AID 434937;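 active means primary screen activator hit with a dose response curve and TRPC4 channel activation at any tested dose; inactive means no activation, no dose response, or not a primary hit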)
[8] = target: Short transient receptor potential channel 4 (Mus musculus) (UniProt Q9QUQ5); test: TRPC4 positive allosteric modulators, dose response, cell-based, HEK293 TRPC4/mu-opioid, Fluo-4 calcium, EC20 DAMGO (AID 434941;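 active means earlier screen potentiator hit that boosts the TRPC4 ion channel at some dose, with a dose response; inactive means no potentiation, no dose response, or not a prior hit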;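 further: calcium entry triggered by an EC20 dose of DAMGO at the co-expressed mu-opioid receptor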)
[9] = target: Short transient receptor potential channel 6 (Mus musculus) (UniProt Q61143); test: inhibition of mouse TRPC6 channel, confirmation, selectivity assay for TRPC4 inhibitor project, cell-based, HEK293, membrane potential dye, duplicate (AID 434948;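 active means active in primary screen and both duplicates, each dropping signal beyond three positive-control SD with fluorescence still positive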); conditions: HEK293 TRPC6, membrane potential dye fluorescence, at 10 µM; inhibition: stronger effect = higher value, stimulated with maximal-effect acetylcholine unless noted; outcome: stimulated with maximal-effect acetylcholine unless noted
[10] = target: Short transient receptor potential channel 6 (Mus musculus) (UniProt Q61143); test: activation of mouse TRPC6 channel, confirmation, selectivity assay for TRPC4 activator project, cell-based, HEK293, membrane potential dye, duplicate (AID 434950;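 active means membrane potential signal rise above negative control mean plus 3 SD in both duplicates, also active in the earlier TRPC4 screen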); conditions: HEK293 TRPC6, membrane potential fluorescence, at 10 µM; stronger effect = higher value
[11] = target: Short transient receptor potential channel 6 (Mus musculus) (UniProt Q61143); test: TRPC6 potentiation by TRPC4 potentiator hits, confirmation, selectivity assay for TRPC4 potentiator project, HEK293 cells, membrane potential dye, duplicate (AID 434952;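 active means compound raising the membrane signal above positive-control mean plus 3 SD in both repeats, and a primary screen hit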); conditions: HEK293 TRPC6, membrane potential dye fluorescence, at 10 µM; maximal acetylcholine added after compound unless noted
[12] = target: Short transient receptor potential channel 4 (Mus musculus) (UniProt Q9QUQ5); test: calcium flux activators in TRPC4/5HT1a cells, counter-screen for TRPC4 activator project, cell-based, second counter screen, HEK293 TRPC4/5HT1a, Fluo-4 (AID 434977;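 active means calcium signal rise above buffer-control mean plus 5 SD in both duplicates, and also a hit in the primary screen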); conditions: Fluo-4 calcium flux, at 10 µM; stronger effect = higher value
[13] = calcium flux inhibitors in TRPC4/5HT1a cells, confirmation, counter-screen for TRPC4 inhibitor project, cell-based, second counter screen, HEK293 TRPC4/5HT1a, Fluo-4 (AID 434978;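 active means primary screen active whose calcium signal fell more than 3 SD beyond the full-serotonin control mean in both duplicate plates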;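 on outcome: serotonin given first at submaximal then at maximal dose after compound preincubation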); conditions: Fluo-4 calcium flux, at 10 µM; inhibition: stronger effect = higher value, serotonin added to trigger calcium flux unless noted; outcome: serotonin added to trigger calcium flux unless noted
[14] = test system: TRPC4 (mouse), co-expressed with 5HT1a in HEK293; test: calcium flux potentiators in TRPC4/5HT1a cells, confirmation, counter-screen for TRPC4 potentiator project, cell-based, second counter screen, HEK293 TRPC4/5HT1a, Fluo-4 (AID 434979;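 active means signal rise over 3 SD above mean of control wells given weak agonist, in both repeats and first screen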); conditions: Fluo-4 calcium flux, at 10 µM; outcome: serotonin added at its EC20 dose unless noted; potentiation: stronger effect = higher value, serotonin added at its EC20 dose unless noted
[15] = calcium flux activation in mu-opioid HEK293 cells, confirmation, counter-screen for TRPC4 activator project, cell-based, HEK293 mu-opioid receptor line (AID 449723;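 active means hit in primary screen, with calcium signal over 5 SD above buffer well mean in both duplicates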;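 further: counter screen cells carry the mu-opioid receptor alone and lack TRPC4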); conditions: Fluo-4 calcium fluorescence, at 10 µM; stronger effect = higher value
[16] = calcium flux enhancement in mu-opioid HEK293 cells, confirmation, counter-screen for TRPC4 allosteric potentiator project, cell-based, HEK293 mu-opioid receptor line (AID 449724;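 active means calcium signal rise more than 3 SD above the low-dose agonist control mean, in both duplicate plates and the primary screen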); conditions: Fluo-4 calcium flux, at 10 µM; compound added before EC20 DAMGO stimulus unless noted
[17] = target: Short transient receptor potential channel 4 (Mus musculus) (UniProt Q9QUQ5); test: mouse TRPC4 channel inhibitors, dose response, cell-based, HEK293 TRPC4/mu-opioid, Fluo-4 calcium (AID 434942;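 active means primary screen inhibitor hit that blocks the TRPC4 channel at some tested dose, yielding a dose curve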)

Sequence of Short transient receptor potential channel 6 (Mus musculus) (Q61143 whole entry, looked up): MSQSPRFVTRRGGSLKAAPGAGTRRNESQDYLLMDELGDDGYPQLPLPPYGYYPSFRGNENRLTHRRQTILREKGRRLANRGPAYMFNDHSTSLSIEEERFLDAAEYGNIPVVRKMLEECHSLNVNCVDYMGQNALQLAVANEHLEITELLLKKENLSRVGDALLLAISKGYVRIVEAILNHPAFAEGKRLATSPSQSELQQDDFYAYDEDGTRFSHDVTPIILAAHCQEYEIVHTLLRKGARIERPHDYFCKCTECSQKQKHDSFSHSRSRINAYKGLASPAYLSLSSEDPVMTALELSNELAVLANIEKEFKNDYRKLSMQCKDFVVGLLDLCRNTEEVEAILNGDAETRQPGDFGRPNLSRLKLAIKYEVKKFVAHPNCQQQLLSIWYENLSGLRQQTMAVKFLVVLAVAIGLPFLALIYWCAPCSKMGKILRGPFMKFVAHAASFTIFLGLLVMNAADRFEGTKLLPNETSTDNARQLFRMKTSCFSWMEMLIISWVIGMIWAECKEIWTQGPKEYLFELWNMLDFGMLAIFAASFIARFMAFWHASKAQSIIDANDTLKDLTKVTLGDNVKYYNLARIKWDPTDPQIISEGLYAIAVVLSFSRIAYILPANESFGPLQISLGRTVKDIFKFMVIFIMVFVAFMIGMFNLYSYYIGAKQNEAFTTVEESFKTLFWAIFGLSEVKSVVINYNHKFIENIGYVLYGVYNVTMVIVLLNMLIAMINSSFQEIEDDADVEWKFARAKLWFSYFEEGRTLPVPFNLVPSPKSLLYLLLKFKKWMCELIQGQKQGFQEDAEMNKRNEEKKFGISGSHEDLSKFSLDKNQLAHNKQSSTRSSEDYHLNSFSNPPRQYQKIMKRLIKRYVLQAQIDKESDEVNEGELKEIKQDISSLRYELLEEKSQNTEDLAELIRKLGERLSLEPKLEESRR
Sequence of Short transient receptor potential channel 4 (Mus musculus) (Q9QUQ5 whole entry, looked up): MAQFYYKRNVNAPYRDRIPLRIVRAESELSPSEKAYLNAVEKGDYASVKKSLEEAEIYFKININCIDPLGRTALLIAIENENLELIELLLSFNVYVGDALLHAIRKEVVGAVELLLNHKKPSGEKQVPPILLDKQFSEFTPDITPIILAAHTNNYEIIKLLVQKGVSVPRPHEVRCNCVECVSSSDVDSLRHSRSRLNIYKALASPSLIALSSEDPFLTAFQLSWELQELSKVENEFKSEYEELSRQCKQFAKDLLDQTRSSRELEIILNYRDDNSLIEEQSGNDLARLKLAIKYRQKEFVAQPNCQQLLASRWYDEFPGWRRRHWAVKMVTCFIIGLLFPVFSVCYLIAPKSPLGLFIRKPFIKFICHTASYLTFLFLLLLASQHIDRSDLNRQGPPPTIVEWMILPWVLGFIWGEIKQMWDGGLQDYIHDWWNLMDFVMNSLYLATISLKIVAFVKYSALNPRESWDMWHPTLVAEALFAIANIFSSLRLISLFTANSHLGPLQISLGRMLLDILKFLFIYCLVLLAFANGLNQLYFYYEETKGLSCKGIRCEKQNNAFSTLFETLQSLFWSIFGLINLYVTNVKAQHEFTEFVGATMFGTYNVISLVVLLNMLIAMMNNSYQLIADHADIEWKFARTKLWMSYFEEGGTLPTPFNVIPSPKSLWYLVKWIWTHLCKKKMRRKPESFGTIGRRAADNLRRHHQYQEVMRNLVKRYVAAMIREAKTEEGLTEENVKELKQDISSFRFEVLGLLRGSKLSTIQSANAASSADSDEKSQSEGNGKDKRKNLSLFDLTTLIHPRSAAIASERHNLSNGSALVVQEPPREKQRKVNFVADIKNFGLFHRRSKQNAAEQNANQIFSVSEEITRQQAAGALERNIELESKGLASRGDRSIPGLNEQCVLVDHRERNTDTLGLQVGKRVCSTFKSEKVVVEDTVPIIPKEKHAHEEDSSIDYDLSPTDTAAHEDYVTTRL

CCOC(=O)C1(CCc2ccccc2)CCN(Cc2cccc3c2OCO3)CC1
active: inhibition [5] 102%
inactive: outcome [1] | outcome [2] | outcome [3] | outcome [4] | outcome [6] | outcome [7] | outcome [8] | outcome [9] | outcome [10] | outcome [11] | outcome [12] | outcome [13] | outcome [14] | outcome [15] | outcome [16]

Cc1ccccc1CN1CCNCC1
inactive: outcome [1] | outcome [2] | outcome [3] | outcome [4] | outcome [5] | outcome [6] | outcome [7] | outcome [8] | outcome [17] | outcome [9] inactive [setting not given] | outcome [10] | outcome [11] inactive [setting not given] | outcome [12] | outcome [13] inactive [setting not given] | outcome [14] inactive [setting not given] | outcome [15] | outcome [16] inactive [setting not given]

Cc1cccc(N=Cc2c(O)n(-c3ccccc3C)c(=O)[nH]c2=O)c1
inactive: outcome [1] | outcome [2] | outcome [3] | outcome [5] | outcome [6] | outcome [7] | outcome [8] | outcome [17] | outcome [9] inactive [setting not given] | outcome [10] | outcome [11] inactive [setting not given] | outcome [12] | outcome [13] inactive [setting not given] | outcome [15] | outcome [16] inactive [setting not given]
active: potentiation [4] 28% | potentiation [14] 32.1% [stronger effect = higher value]

COc1ccc(OC)c(CN2CCCC(C(=O)c3sccc3C)C2)c1 (centres undefined)
inactive: outcome [1] | outcome [2] | outcome [3] | outcome [4] | outcome [7] | outcome [8] | outcome [9] | outcome [10] | outcome [11] | outcome [12] | outcome [14] | outcome [15] | outcome [16]
active: inhibition [5] 97% | inhibition [6] 50% | inhibition [13] 25.9%

CCNCCNc1ccc([N+](=O)[O-])c2cccnc12
inactive: outcome [1] | outcome [2] | outcome [4] | outcome [5] | outcome [6] | outcome [7] | outcome [8] | outcome [17] | outcome [9] | outcome [10] | outcome [11] | outcome [12] | outcome [13] | outcome [14] | outcome [15] | outcome [16]
active: potentiation [3] 11%

CC(C)CNc1c2c(nc3ccccc13)CCC2
inactive: outcome [1] | outcome [2] | outcome [3] | outcome [4] | outcome [5] | outcome [6] | outcome [7] | outcome [8] | outcome [17] | outcome [9] | outcome [10] | outcome [11] | outcome [12] | outcome [13] | outcome [14] | outcome [15] | outcome [16]

CCCCc1ncc(CN2CCCC(C(=O)c3ccc(SC)cc3)C2)[nH]1 (centres undefined)
active: inhibition [5] 90% | inhibition [6] 45% | inhibition [13] 41.9%
inactive: outcome [1] | outcome [2] | outcome [3] | outcome [4] | outcome [7] | outcome [8] | outcome [9] | outcome [10] | outcome [11] | outcome [12] | outcome [14] | outcome [15] | outcome [16]

CCC1=Nc2cc(C(=O)N3CCC4(CC3)OCCO4)ccc2Sc2ccc(C)cc21
inactive: outcome [1] | outcome [2] | outcome [3] | outcome [4] | outcome [6] | outcome [7] | outcome [8] | outcome [9] inactive [setting not given] | outcome [10] | outcome [11] inactive [setting not given] | outcome [12] | outcome [13] inactive [setting not given] | outcome [14] inactive [setting not given] | outcome [15] | outcome [16] inactive [setting not given]
active: inhibition [5] 74%

CCN(CC)c1ccc([N+](=O)[O-])c2cccnc12
inactive: outcome [1] | outcome [2] | outcome [3] | outcome [4] | outcome [6] | outcome [7] | outcome [8] | outcome [9] | outcome [10] | outcome [11] | outcome [12] | outcome [14] | outcome [15] | outcome [16]
active: inhibition [5] 93% | inhibition [13] 28%

CCOC(=O)C1(c2ccccc2)CCN(CC(=O)Nc2ccc(C)cc2)CC1
inactive: outcome [1] | outcome [2] | outcome [3] | outcome [4] | outcome [6] | outcome [7] | outcome [8] | outcome [9] inactive [setting not given] | outcome [10] | outcome [11] inactive [setting not given] | outcome [12] | outcome [13] inactive [setting not given] | outcome [14] inactive [setting not given] | outcome [15] | outcome [16] inactive [setting not given]
active: inhibition [5] 80%

Cc1cccc(N2CCc3c2nc2ccccc2c3N)c1
inactive: outcome [1] | outcome [2] | outcome [3] | outcome [4] | outcome [7] | outcome [8] | outcome [9] | outcome [10] | outcome [11] | outcome [12] | outcome [14] | outcome [15] | outcome [16]
active: inhibition [5] 67% | inhibition [6] 51% | inhibition [13] 24.6%

Cc1cc(OC(C)C(=O)NCc2ccncc2)c2c3c(c(=O)oc2c1)CCCC3 (centres undefined)
inactive: outcome [1] | outcome [2] | outcome [3] | outcome [4] | outcome [5] | outcome [6] | outcome [7] | outcome [8] | outcome [17] | outcome [9] | outcome [10] | outcome [11] | outcome [12] | outcome [13] | outcome [14] | outcome [15] | outcome [16]

CCOc1c(Cl)cc(CNC(C)C(O)c2ccccc2)cc1OC (centres undefined)
inactive: outcome [1] | outcome [2] | outcome [3] | outcome [4] | outcome [6] | outcome [7] | outcome [8] | outcome [9] | outcome [10] | outcome [11] | outcome [12] | outcome [13] | outcome [14] | outcome [15] | outcome [16]
active: inhibition [5] 99%

O=C(Cc1ccccc1)N1CCN(Cc2cccc(Br)c2)CC1
inactive: outcome [1] | outcome [2] | outcome [3] | outcome [4] | outcome [6] | outcome [7] | outcome [8] | outcome [9] | outcome [10] | outcome [11] | outcome [12] | outcome [14] | outcome [15] | outcome [16]
active: inhibition [5] 81% | inhibition [13] 37.8%
